Results from PubChem BioAssay (NCATS).
Several values for one entry are separate records, joined by “and”; a condition that tells them apart may be missing. Equal entries are not always repeated. Inconclusive results are not listed. Where a call stands in place of a potency, no number is given. More than one record can exist for a structure, and the calls need not agree. Activity calls are given as the source filed them. Unless noted, calls come from the whole dose curve; as a rule, active = well fitted curve in the direction sought with a large enough effect; inconclusive = small, poorly fitted or top-dose-only effect, or another doubt; inactive = no such curve, though single readings can be large; an effect the other way counts as inactive or inconclusive.

What was measured:
[1] = Primary qHTS for small molecule stabilizers of the endoplasmic reticulum resident proteome: Secreted ER Calcium Modulated Protein (SERCaMP) assay (AID 1508630); details: SH-SY5Y GLuc-SERCaMP (Gaussia luciferase released on ER calcium loss) secretion, thapsigargin, luminescence; series mostly up to 38.4 µM
Method in brief: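 The SH-SY5Y reporter protocol was run at 3 concentrations up to 38.3 uM (primary) or 11 concentrations (follow-up): 16 h compound, 100 nM thapsigargin for 4 h, then extracellular luciferase luminescence.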

Papain (Carica papaya) = Papain (Carica papaya) (UniProt P00784); test: Primary qHTS assay for inhibitors of the protease papain (AID 1645873); details: papain Z-FR-AMC cleavage, AMC fluorescence; series mostly up to 49.8 µM;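 note: papain turnover of Z-FR-AMC read as the AMC fluorescence gain over 10 min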
Sequence of Papain (Carica papaya) (P00784 whole entry, looked up, the tested form may be a part): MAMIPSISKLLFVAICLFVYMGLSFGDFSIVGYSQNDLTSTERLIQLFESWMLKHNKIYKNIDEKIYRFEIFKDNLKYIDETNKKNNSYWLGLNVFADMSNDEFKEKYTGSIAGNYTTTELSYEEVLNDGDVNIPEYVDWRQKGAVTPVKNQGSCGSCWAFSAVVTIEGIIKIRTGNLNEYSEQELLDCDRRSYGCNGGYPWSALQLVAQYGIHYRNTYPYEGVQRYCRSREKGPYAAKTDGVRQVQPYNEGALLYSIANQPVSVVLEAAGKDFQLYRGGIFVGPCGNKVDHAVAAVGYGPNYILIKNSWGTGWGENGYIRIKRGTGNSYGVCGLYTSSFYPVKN

[2] = Primary qHTS for inhibitors of nuclear receptor binding SET domain protein 2 (NSD2) in an isogenic RCH-ACV NSD2 p.E1099K mutant (9B) (AID 1645876); details: RCH-ACV NSD2 E1099K (9B) viability, CellTiter-Glo, 72 h; series mostly up to 44.9 µM; note: nearly all actives have a fitted effect of over 70% in size; note: potency is the fitted concentration of half-maximal effect
[3] = Primary qHTS for inhibitors of nuclear receptor binding SET domain protein 2 (NSD2) in an RCH-ACV wild type WT cells (2C) (AID 1645877); details: RCH-ACV (leukaemia line) NSD2 WT (2C) viability, CellTiter-Glo, 72 h; series mostly up to 44.9 µM; note: nearly all actives have a fitted effect of over 70% in size; note: potency is the fitted concentration of half-maximal effect
[4] = target: Cytochrome P450 2D6 (Homo sapiens) (UniProt P10635); test: Cytochrome P450 family 2 subfamily D member 6 (CYP2D6) small molecule antagonists: luciferase biochemical (cell-free) qHTS assay (AID 1645840; active = well fitted curve in the direction sought with a large enough effect in the repeat runs; an effect the other way counts as inactive or inconclusive; note: nearly all actives have a fitted effect of over 55% in size; note: potency is the fitted concentration of half-maximal effect); details: P450-Glo CYP2D6 enzyme, luciferin luminescence, 1 h; series mostly up to 57.4 µM
Sequence of Cytochrome P450 2D6 (Homo sapiens) (P10635 whole entry, looked up): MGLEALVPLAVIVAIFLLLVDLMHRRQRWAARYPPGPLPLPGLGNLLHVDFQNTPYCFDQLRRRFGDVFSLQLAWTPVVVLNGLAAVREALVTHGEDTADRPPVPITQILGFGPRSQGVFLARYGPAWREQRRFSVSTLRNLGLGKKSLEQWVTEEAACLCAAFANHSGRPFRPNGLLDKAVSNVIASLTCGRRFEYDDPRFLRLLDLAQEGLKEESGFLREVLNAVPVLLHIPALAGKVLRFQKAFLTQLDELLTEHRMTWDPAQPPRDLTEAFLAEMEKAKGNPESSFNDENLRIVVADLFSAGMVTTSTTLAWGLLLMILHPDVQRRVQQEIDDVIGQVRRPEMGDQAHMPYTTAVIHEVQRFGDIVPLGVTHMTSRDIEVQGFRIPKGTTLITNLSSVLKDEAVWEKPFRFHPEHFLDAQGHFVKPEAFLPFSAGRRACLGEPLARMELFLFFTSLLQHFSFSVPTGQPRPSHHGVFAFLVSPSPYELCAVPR
Method in brief: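 P450-Glo CYP2D6 system: proluciferin substrate converted by enzyme to luciferin, read by luminescence proportional to activity. Enzyme-substrate mix with compound 10 min at room temperature, then NADPH regeneration 1 h before detection reagent.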

[5] = target: Cytochrome P450 2C9 (Homo sapiens) (UniProt P11712); test: Cytochrome P450 family 2 subfamily C member 9 (CYP2C9) small molecule antagonists: luciferase biochemical (cell-free) qHTS assay (AID 1645842; active = well fitted curve in the direction sought with a large enough effect in the repeat runs; an effect the other way counts as inactive or inconclusive; note: nearly all actives have a fitted effect of over 55% in size; note: potency is the fitted concentration of half-maximal effect); details: P450-Glo CYP2C9 enzyme assay, luciferin luminescence; series mostly up to 57.4 µM
Sequence of Cytochrome P450 2C9 (Homo sapiens) (P11712 whole entry, looked up): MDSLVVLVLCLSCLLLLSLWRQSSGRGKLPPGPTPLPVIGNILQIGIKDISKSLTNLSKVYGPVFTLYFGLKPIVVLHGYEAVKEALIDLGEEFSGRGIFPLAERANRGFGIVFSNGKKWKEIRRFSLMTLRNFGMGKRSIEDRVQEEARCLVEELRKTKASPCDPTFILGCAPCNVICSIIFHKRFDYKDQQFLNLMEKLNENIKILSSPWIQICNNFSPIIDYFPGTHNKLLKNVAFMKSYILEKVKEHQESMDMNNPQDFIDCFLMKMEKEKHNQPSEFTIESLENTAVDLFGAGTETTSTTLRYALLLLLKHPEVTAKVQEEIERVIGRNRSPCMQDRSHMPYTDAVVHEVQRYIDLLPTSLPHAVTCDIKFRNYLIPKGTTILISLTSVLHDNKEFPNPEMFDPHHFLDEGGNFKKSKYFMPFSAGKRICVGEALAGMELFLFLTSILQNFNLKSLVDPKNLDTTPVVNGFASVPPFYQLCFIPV
Method in brief: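 P450-Glo CYP2C9 system: proluciferin substrate with enzyme in mix containing 0.4% BSA, 10 min at room temperature, then NADPH regeneration solution added and incubated 1 h at 37C. Detection reagent stopped reaction; luminescence read after 20 min as RLU.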

[6] = target: N-terminal Xaa-Pro-Lys N-methyltransferase 1 (Homo sapiens) (UniProt Q9BV86); test: Confirmatory qHTS for Inhibitors of N-terminal methyltransferase 1 (NTMT1): MTaseGlo Assay (AID 1645874); details: NTMT1 enzyme, MTase-Glo SAH luminescence; series mostly up to 51.5 µM; note: potency is the fitted concentration of half-maximal effect; nearly all actives have a fitted effect of over 65% in size
Sequence of N-terminal Xaa-Pro-Lys N-methyltransferase 1 (Homo sapiens) (Q9BV86 whole entry, looked up): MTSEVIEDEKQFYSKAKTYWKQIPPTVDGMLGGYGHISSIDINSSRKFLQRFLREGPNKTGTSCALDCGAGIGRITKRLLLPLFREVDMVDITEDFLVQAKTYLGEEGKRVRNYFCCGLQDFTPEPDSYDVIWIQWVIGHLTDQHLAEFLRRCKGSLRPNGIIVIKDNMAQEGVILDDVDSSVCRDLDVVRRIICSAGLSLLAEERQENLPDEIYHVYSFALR
Method in brief: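 Inhibition was derived from luminescence after SAH-to-ATP conversion, scaled between no-enzyme and DMSO wells, then fitted by 4-parameter Hill. Conditions: 125 nM NTMT1, 100 uM SAM, 1 uM SPKRIA, 30 min RT.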

[7] = target: Cytochrome P450 3A4 (Homo sapiens) (UniProt P08684); test: Cytochrome P450 family 3 subfamily A member 4 (CYP3A4) small molecule antagonists: luciferase qHTS assay (AID 1645841; active = well fitted curve in the direction sought with a large enough effect in the repeat runs; an effect the other way counts as inactive or inconclusive; note: nearly all actives have a fitted effect of over 45% in size); details: P450-Glo CYP3A4 enzyme assay, luciferin luminescence; series mostly up to 57.4 µM
Sequence of Cytochrome P450 3A4 (Homo sapiens) (P08684 whole entry, looked up): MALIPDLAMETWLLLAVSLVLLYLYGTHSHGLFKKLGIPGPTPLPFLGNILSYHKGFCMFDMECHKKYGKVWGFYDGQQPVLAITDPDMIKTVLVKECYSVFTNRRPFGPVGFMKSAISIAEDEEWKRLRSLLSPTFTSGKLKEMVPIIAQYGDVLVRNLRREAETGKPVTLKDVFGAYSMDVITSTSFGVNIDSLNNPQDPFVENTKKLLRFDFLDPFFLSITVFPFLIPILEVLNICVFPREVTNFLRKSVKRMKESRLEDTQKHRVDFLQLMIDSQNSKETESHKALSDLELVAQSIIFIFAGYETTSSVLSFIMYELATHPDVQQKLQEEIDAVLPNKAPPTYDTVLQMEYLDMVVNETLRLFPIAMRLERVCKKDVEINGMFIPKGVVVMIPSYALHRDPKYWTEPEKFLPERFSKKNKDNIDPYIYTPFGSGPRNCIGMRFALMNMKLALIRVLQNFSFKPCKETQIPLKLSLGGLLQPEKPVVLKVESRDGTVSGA
Method in brief: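 P450-Glo CYP3A4 enzyme with proluciferin substrate preincubated 10 min with compound at room temperature, then NADPH regeneration 1 h. Luciferin detection reagent added for 20 min; luminescence recorded. Ketoconazole positive control.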

[8] = target: Rap guanine nucleotide exchange factor 3 (Homo sapiens) (UniProt O95398); test: Confirmatory qHTS for antagonist of cAMP-regulated guanine nucleotide exchange factor 3 (EPAC1) (AID 1645880); details: EPAC1 Rap1B-BODIPY-GDP exchange, fluorescence; series mostly up to 115 µM; note: nearly all actives have a fitted effect of over 55% in size
Sequence of Rap guanine nucleotide exchange factor 3 (Homo sapiens) (O95398 whole entry, looked up): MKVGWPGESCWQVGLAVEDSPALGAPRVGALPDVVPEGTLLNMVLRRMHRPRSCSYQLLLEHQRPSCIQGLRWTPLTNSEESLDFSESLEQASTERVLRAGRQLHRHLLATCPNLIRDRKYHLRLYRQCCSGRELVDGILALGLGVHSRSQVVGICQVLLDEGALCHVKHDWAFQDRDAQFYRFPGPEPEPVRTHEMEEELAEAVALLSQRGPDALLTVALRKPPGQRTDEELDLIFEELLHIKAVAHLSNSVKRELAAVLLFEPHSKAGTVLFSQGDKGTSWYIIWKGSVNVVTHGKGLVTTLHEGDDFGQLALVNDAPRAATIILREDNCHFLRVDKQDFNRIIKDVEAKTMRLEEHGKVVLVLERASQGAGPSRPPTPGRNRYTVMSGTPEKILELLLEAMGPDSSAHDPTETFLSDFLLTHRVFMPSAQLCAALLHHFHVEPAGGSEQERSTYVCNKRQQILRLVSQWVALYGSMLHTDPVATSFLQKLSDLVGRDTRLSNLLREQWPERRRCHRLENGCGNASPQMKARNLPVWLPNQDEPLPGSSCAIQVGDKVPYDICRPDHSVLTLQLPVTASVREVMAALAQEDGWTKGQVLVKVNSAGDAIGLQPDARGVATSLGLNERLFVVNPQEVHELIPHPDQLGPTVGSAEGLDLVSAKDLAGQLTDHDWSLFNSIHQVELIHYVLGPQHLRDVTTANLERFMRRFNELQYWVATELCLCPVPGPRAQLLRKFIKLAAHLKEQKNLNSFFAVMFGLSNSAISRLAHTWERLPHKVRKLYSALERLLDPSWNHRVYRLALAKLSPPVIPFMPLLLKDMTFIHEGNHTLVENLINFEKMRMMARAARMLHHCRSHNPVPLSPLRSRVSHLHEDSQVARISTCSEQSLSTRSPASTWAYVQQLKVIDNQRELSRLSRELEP
Method in brief: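 Released BODIPY-GDP fluoresces less than Rap1-bound BODIPY-GDP; the signal is followed at 480/540 nm at 5-min intervals over 30 min, after 5 min at room temperature. Reactions contain 100 nM EPAC1, 250 nM RAP1B-BODIPY-GDP and 50 uM GDP; results are normalized to ATA and DMSO.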

[9] = target: Rap guanine nucleotide exchange factor 3 (Homo sapiens) (UniProt O95398); test: Confirmatory qHTS for agonist of cAMP-regulated guanine nucleotide exchange factor 3 (EPAC1) (AID 1645881); details: EPAC1 Rap1B BODIPY-GDP exchange fluorescence; series mostly up to 154 µM;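 note: EPAC1 catalysed release of BODIPY-GDP from Rap1B seen as fluorescence loss; nearly all actives have a fitted effect of over 75% in size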
[10] = target: Rap guanine nucleotide exchange factor 4 (Homo sapiens) (UniProt Q8WZA2); test: Confirmatory qHTS for agonist of cAMP-regulated guanine nucleotide exchange factor 4 (EPAC2) (AID 1645884); details: EPAC2 GEF activity, Rap1B-BODIPY-GDP fluorescence; series mostly up to 154 µM;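 note: nucleotide exchange releases bodipy-GDP from Rap1 and this lowers its fluorescence; nearly all actives have a fitted effect of over 65% in size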
Sequence of Rap guanine nucleotide exchange factor 4 (Homo sapiens) (Q8WZA2 whole entry, looked up): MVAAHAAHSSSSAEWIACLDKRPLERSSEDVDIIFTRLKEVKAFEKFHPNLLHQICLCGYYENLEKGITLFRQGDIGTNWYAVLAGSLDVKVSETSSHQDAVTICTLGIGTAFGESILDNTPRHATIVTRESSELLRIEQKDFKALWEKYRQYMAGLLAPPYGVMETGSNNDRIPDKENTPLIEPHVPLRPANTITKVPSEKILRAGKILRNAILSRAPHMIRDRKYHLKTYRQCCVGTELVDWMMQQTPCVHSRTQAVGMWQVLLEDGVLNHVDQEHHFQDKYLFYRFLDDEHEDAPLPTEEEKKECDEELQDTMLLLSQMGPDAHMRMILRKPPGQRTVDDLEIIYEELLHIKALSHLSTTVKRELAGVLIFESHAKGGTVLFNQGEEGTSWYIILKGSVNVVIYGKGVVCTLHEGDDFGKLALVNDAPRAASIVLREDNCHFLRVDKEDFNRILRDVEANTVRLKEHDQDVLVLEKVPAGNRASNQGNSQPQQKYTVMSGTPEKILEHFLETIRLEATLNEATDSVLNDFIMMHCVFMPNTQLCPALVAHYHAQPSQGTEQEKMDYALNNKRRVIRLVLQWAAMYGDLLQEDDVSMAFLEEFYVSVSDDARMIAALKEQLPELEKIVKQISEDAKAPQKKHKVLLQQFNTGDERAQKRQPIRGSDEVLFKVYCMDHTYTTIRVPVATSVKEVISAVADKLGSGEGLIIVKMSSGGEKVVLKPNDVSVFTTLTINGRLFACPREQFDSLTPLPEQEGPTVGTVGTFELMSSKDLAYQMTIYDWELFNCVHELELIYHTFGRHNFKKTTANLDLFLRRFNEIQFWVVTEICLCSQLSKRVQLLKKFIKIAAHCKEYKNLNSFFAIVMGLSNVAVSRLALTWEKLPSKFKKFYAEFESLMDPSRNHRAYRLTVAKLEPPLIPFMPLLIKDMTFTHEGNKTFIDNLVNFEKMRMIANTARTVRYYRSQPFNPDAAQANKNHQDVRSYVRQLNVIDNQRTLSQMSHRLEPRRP

[11] = target: Rap guanine nucleotide exchange factor 4 (Homo sapiens) (UniProt Q8WZA2); test: Confirmatory qHTS for antagonist of cAMP-regulated guanine nucleotide exchange factor 4 (EPAC2) (AID 1645885); details: EPAC2 Rap1B-BODIPY-GDP exchange fluorescence, biochemical; series mostly up to 114 µM; note: nearly all actives have a fitted effect of over 25% in size
[12] = target: Rap guanine nucleotide exchange factor 3 (Homo sapiens) (UniProt O95398); test: Counterscreen qHTS for antagonist of cAMP-regulated guanine nucleotide exchange factor 3 (EPAC1) (AID 1645888); details: Rap1B-BODIPY-GDP nucleotide exchange, fluorescence; series mostly up to 154 µM
Method in brief: (§1)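 Rap1B–BODIPY-GDP (250 nM) with 50 uM GDP; compounds pin-transferred to 9.74 nM–152 uM final (activator) or from 7.32 nM upwards (inhibitor). Fluorescence Ex/Em 480/540 nm read at 5 and 30 min, then after adding cAMP or buffer, at room temperature.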

[13] = target: Rap guanine nucleotide exchange factor 3 (Homo sapiens) (UniProt O95398); test: Counterscreen qHTS for agonist of cAMP-regulated guanine nucleotide exchange factor 3 (EPAC1) (AID 1645889); details: EPAC1 Rap1B-BODIPY-GDP exchange, fluorescence; series mostly up to 154 µM; note: nearly all actives have a fitted effect of over 40% in size
Method in brief: as §1

[14] = target: Catechol O-methyltransferase (Homo sapiens) (UniProt P21964); test: Confirmatory Screen for Target Class Profiling of Small Molecule Inhibitors of Methyltransferases (AID 1745852); details: MTase-Glo luminescence, SAH detection, recombinant enzyme, stronger effect = lower value; measured here: COMT max response unless noted
Sequence of Catechol O-methyltransferase (Homo sapiens) (P21964 whole entry, looked up): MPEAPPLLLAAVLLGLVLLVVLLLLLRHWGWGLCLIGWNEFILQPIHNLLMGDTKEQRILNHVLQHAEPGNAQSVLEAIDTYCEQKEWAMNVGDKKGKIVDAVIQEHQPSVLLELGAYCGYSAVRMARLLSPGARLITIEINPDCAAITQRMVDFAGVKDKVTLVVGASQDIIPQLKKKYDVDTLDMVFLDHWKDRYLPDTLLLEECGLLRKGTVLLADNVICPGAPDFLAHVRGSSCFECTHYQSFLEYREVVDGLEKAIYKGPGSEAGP

[15] = target: Guanidinoacetate N-methyltransferase (Homo sapiens) (UniProt Q14353); test: as above; details: MTase-Glo luminescence, SAH detection, recombinant enzyme; activity change, negative = inhibition: at 57.3 µM (top of the series)
[16] = target: Nicotinamide N-methyltransferase (Homo sapiens) (UniProt P40261); test: as above; details: MTase-Glo luminescence, SAH detection, recombinant enzyme, stronger effect = lower value; measured here: NNMT max response unless noted
Sequence of Nicotinamide N-methyltransferase (Homo sapiens) (P40261 whole entry, looked up): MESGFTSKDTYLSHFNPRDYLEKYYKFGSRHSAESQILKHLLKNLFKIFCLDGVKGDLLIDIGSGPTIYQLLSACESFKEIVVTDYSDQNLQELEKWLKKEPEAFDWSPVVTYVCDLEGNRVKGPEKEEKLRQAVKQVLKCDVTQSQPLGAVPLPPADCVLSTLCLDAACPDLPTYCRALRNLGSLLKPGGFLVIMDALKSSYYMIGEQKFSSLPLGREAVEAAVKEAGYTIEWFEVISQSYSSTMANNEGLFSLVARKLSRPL

[17] = target: Phenylethanolamine N-methyltransferase (Homo sapiens) (UniProt P11086); test: as above; details: MTase-Glo luminescence, SAH detection, recombinant enzyme, stronger effect = lower value; measured here: PNMT max response unless noted
Sequence of Phenylethanolamine N-methyltransferase (Homo sapiens) (P11086 whole entry, looked up): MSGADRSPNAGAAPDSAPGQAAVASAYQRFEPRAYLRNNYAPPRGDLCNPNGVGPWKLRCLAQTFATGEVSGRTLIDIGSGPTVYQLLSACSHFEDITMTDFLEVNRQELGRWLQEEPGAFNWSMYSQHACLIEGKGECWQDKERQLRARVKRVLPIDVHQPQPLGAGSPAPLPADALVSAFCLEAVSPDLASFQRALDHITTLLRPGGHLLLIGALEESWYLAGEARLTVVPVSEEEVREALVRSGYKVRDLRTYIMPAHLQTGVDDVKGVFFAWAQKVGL

Nc1nc(OCc2ccccc2)c2[nH]cnc2n1
Potency [1]: inactive
Potency (Papain (Carica papaya)): inactive

CCOC(=O)C1=C(O)C(=O)N(Cc2ccccc2)C1
Potency [1]: inactive
Potency (Papain (Carica papaya)): inactive
Potency [2]: inactive
Potency [3]: inactive

CCOC(=O)C(C)Oc1cccc2c(=O)n(CC(=O)Nc3ccc4c(c3)OCCO4)ccc12 (stereo unspecified)
Potency [1]: inactive
Potency (Papain (Carica papaya)): inactive
Potency [2]: inactive
Potency [3]: inactive

CCCCN(CCCC)CCC(O)c1cc2c(Cl)cc(Cl)cc2c2cc(C(F)(F)F)ccc12 (stereo unspecified)
Potency [1]: inactive
Potency [4]: 0.55 µM (active)
Potency [5]: inactive
Potency [2]: 13.3 µM (active)
Potency [3]: 16.6 µM (active)

Nc1nc(Cl)nc2c1ncn2[C@H]1C[C@H](O)[C@@H](CO)O1
Potency [1]: inactive
Potency [4]: inactive
Potency [2]: 0.0468 µM (active)
Potency [3]: 0.0417 µM (active)

CC1Cc2ccccc2N1NC(=O)c1ccc(Cl)c(S(N)(=O)=O)c1 (stereo unspecified)
Potency [1]: inactive
Potency [5]: inactive
Potency [2]: inactive
Potency [3]: inactive

Nc1ccn([C@@H]2O[C@H](CO)[C@@H](O)C2O)c(=O)n1 (stereo partly specified)
Potency [1]: inactive
Potency [4]: inactive
Potency [2]: 0.0166 µM (active)
Potency [3]: 0.0166 µM (active)

COc1ccc(C2(C#N)CCC(C(=O)O)CC2)cc1OC1CCCC1 (stereo unspecified)
Potency [1]: inactive
Potency [5]: inactive
Potency [2]: inactive
Potency [3]: inactive

C[C@@H](N)C1CCC(C(=O)Nc2ccncc2)CC1 (stereo partly specified)
Potency [1]: inactive
Potency (Papain (Carica papaya)): inactive
Potency [2]: inactive
Potency [3]: inactive

CC1(C)CCC(C)(C)c2cc(NC(=O)c3ccc(C(=O)O)cc3)ccc21
Potency [1]: inactive
Potency [4]: inactive
Potency [5]: inactive

Oc1ccc(-c2nc(-c3ccc(F)cc3)c(-c3ccncc3)[nH]2)cc1
Potency [1]: inactive
Potency (Papain (Carica papaya)): inactive
Potency [6]: 39.8 µM (active)
Potency [2]: 5.25 µM (active)
Potency [3]: 14.8 µM (active)

CCCCCCCCOc1ccccc1C(=O)Nc1ccc(C(=O)OCC[N+](C)(CC)CC)cc1
Potency [1]: inactive
Potency [5]: 1.55 µM (active)
Potency [6]: 47.8 µM (active)

O=C(NOCC1CC1)c1ccc(F)c(F)c1Nc1ccc(I)cc1Cl
Potency [1]: inactive
Potency [4]: inactive
Potency [5]: 0.617 µM (active)
Potency [2]: 8.41 µM (active) and 23 µM (active)
Potency [3]: 6.68 µM (active) and 20.5 µM (active)

CCCS(=O)c1ccc2nc(NC(=O)OC)[nH]c2c1 (stereo unspecified)
Potency [1]: inactive
outcome [7]: inactive
Potency [5]: inactive
Potency [2]: 4.22 µM (active) and 8.17 µM (active)
Potency [3]: 2.66 µM (active) and 18.6 µM (active) and 4.09 µM (active)

CCOc1cc(CC(=O)N[C@@H](CC(C)C)c2ccccc2N2CCCCC2)ccc1C(=O)O
Potency [1]: inactive
Potency [5]: inactive
Potency [2]: inactive
Potency [3]: inactive
Potency [8]: inactive
outcome [9]: inactive
outcome [10]: inactive
Potency [11]: inactive
outcome [12]: inactive
outcome [13]: inactive

CCN(CC)CCOc1ccc(Cc2ccccc2)cc1
Potency [1]: inactive
Potency [5]: inactive
Potency [3]: 29.9 µM (active)

O=C(CCc1ccc(O)cc1)c1c(O)cc(O)cc1O
Potency [1]: inactive
Potency (Papain (Carica papaya)): inactive
Potency [2]: inactive

Cc1cc(Cl)ccc1OCCCC(=O)NO
Potency [1]: inactive
Potency (Papain (Carica papaya)): inactive
Potency [2]: 1.48 µM (active)
Potency [3]: 1.66 µM (active)

Cc1ccc(NC(=O)c2ccc(CN3CCN(C)CC3)cc2)cc1Nc1nccc(-c2cccnc2)n1
Potency [1]: inactive
Potency [4]: inactive
Potency [5]: inactive and 23.9 µM (active)
Potency [2]: 15 µM (active) and 20.6 µM (active) and 18.6 µM (active)
Potency [3]: 13.3 µM (active) and 18.4 µM (active) and 16.6 µM (active)

O=c1oc2cc(O)ccc2s1
Potency [1]: inactive
Potency [4]: inactive
Potency [5]: inactive
Potency [2]: 20.9 µM (active)
Potency [3]: 20.9 µM (active)

Cc1cc(C2CCCCC2)n(O)c(=O)c1
Potency [1]: inactive
Potency [4]: inactive
Potency [5]: inactive
Potency [2]: 5.8 µM (active) and 266 nM (active) and 7.42 µM (active)
Potency [3]: 3.26 µM (active) and 266 nM (active) and 4.68 µM (active)

C[C@@H](c1ncncc1F)[C@](O)(Cn1cncn1)c1ccc(F)cc1F
Potency [1]: inactive
Potency (Papain (Carica papaya)): inactive

CN(C)C(=O)[C@H](O)[C@H](Cc1ccccc1)NC(=O)c1cc2cc(Cl)ccc2[nH]1
Potency [1]: inactive
Potency (Papain (Carica papaya)): inactive

COc1cc(C(C)=O)ccc1OCCCN1CCC(c2noc3cc(F)ccc23)CC1
Potency [1]: inactive
Potency [4]: 5.49 µM (active)
Potency [5]: inactive

CN(C)CCCC1(c2ccc(F)cc2)OCc2cc(C#N)ccc21 (stereo unspecified)
Potency [1]: inactive
Potency (Papain (Carica papaya)): inactive

CCN(CC)CCOc1ccc(Nc2ncc3cc(-c4c(Cl)cccc4Cl)c(=O)n(C)c3n2)cc1
Potency [1]: inactive
Potency [2]: 0.417 µM (active)
Potency [3]: 0.468 µM (active)
activity [14]: -14.1%
activity change, negative = inhibition [15]: 1.71%
activity [16]: -19.9%
activity [17]: -2.93%

Cc1cc(O)c2c(c1)C(=O)c1cc(O)cc(O)c1C2=O
Potency (Papain (Carica papaya)): inactive
Potency [6]: 30.8 µM (active)
Potency [2]: inactive
Potency [3]: inactive
